Holding throughout (experiment): RNA Bind-n-Seq (nitrocellulose filter binding and sequencing); miR-122 guide loaded in AGO2; 60 min incubation; 30 mM Tris pH 8.0, 100 mM potassium acetate, 2 mM magnesium acetate, 0.5 mM TCEP, 0.005% NP-40, 0.01 mg/ml yeast tRNA; 3 nM AGO2-miR-122, 100 nM RNA library; 60; high values mean tight binding
What all share (conditions): protein: recombinant; tags: His6 (N-terminal, pFastBac HTA)

The target of test [1] is AGO2 WT (phosphosite mutant background) (Homo sapiens, UniProt Q9UKV8 1-859, S387D;S824A;S828D;S831D;S834A). The procedure, abridged:
(§1)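 His-tagged AGO2 was expressed in Sf9 insect cells by baculovirus, loaded with a synthetic guide RNA, and purified by Ni-NTA and a biotinylated capture oligo. Bound RNA was extracted, reverse-transcribed, barcode-amplified and Illumina-sequenced. Fold enrichment is each sequence's read fraction divided by its input-library read fraction.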

For test [2], the target named is AGO2 L192P (Homo sapiens, UniProt Q9UKV8 1-859, L192P;S387D;S824A;S828D;S831D;S834A). The method in brief: as §1
Test [3] concerns the target AGO2 A367P (Homo sapiens, UniProt Q9UKV8 1-859, A367P;S387D;S824A;S828D;S831D;S834A). The method in brief: as §1
The target in test [4] is AGO2 T357M (Homo sapiens, UniProt Q9UKV8 1-859, T357M;S387D;S824A;S828D;S831D;S834A). The method in brief: as §1
Test [5] addresses AGO2 F182del (Homo sapiens, UniProt Q9UKV8 1-859, S387D;S824A;S828D;S831D;S834A;del182-182). The method in brief:
as §1

Numbering of substitutions follows the chain as printed.

Chain of AGO2 A367P (Q9UKV8 whole entry A367P/S387D/S824A/S828D/S831D/S834A): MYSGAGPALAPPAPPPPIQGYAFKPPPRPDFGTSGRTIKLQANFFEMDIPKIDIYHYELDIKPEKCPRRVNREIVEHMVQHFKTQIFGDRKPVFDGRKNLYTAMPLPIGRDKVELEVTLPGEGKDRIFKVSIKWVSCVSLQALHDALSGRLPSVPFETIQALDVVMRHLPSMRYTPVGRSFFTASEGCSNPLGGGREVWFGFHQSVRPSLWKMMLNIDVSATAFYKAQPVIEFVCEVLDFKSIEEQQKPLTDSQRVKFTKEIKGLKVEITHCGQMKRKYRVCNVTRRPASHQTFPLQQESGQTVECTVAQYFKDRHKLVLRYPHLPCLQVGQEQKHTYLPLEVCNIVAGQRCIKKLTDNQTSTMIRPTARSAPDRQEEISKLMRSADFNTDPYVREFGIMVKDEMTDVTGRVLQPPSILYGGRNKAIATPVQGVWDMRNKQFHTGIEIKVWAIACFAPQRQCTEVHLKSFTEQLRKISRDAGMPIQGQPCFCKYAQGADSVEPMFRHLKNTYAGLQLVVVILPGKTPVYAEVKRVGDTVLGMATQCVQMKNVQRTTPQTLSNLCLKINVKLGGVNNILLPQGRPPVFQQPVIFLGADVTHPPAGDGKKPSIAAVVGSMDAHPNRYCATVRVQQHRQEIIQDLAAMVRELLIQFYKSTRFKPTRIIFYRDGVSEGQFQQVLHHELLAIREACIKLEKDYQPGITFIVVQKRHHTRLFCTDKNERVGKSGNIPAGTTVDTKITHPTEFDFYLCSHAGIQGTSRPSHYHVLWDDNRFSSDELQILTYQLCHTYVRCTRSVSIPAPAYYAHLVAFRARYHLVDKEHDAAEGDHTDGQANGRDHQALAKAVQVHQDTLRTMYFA
Chain of AGO2 T357M (Q9UKV8 whole entry T357M/S387D/S824A/S828D/S831D/S834A): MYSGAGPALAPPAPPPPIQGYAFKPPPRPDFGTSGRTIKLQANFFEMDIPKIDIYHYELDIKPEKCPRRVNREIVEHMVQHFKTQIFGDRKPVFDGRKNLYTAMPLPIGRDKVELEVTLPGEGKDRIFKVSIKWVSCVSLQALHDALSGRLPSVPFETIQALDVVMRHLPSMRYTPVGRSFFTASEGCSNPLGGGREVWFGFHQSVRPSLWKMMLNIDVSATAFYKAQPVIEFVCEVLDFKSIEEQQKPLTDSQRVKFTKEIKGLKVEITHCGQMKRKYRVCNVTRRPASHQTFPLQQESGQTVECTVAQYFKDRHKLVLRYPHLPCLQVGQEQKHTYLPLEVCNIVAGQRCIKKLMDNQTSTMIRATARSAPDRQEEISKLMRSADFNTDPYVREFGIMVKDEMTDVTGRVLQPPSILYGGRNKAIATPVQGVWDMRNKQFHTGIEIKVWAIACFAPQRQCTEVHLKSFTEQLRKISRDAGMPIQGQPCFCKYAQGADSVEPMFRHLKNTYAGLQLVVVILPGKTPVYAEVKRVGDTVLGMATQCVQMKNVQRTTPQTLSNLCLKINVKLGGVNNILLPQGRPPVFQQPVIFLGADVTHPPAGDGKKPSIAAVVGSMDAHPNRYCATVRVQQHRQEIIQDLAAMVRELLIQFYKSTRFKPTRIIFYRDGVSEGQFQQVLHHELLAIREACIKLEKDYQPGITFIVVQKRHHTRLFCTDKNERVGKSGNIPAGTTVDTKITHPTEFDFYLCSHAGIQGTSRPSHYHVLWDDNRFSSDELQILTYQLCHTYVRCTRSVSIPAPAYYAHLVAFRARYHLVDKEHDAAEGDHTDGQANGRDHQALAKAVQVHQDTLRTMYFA
Chain of AGO2 F182del (Q9UKV8 other isoform, or with tags, fused parts or gaps S387D;S824A;S828D;S831D;S834A;del182-182): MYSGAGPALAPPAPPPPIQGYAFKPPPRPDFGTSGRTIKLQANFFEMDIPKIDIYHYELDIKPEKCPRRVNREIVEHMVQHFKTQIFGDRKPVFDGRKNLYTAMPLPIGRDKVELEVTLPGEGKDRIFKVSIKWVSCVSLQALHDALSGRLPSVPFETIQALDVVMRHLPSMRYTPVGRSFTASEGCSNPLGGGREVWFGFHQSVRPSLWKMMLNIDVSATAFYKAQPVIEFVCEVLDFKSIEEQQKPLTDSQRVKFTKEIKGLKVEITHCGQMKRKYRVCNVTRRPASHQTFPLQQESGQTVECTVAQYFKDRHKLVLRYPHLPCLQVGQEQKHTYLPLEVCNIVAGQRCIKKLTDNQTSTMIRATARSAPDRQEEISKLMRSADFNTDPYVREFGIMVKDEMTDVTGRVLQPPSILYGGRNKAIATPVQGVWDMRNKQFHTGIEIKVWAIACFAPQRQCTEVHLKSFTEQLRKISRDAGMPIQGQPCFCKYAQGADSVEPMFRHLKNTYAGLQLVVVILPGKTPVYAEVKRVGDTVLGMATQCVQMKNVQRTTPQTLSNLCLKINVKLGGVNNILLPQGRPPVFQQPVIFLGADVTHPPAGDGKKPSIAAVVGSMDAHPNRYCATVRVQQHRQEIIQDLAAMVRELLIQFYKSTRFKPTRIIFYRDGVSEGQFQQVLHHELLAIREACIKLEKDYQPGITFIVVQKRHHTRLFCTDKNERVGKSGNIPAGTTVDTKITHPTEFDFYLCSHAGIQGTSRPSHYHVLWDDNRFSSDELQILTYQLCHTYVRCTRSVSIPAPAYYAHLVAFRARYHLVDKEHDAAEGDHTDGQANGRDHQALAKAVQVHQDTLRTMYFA
Chain of AGO2 WT (phosphosite mutant background) (Q9UKV8 whole entry S387D/S824A/S828D/S831D/S834A): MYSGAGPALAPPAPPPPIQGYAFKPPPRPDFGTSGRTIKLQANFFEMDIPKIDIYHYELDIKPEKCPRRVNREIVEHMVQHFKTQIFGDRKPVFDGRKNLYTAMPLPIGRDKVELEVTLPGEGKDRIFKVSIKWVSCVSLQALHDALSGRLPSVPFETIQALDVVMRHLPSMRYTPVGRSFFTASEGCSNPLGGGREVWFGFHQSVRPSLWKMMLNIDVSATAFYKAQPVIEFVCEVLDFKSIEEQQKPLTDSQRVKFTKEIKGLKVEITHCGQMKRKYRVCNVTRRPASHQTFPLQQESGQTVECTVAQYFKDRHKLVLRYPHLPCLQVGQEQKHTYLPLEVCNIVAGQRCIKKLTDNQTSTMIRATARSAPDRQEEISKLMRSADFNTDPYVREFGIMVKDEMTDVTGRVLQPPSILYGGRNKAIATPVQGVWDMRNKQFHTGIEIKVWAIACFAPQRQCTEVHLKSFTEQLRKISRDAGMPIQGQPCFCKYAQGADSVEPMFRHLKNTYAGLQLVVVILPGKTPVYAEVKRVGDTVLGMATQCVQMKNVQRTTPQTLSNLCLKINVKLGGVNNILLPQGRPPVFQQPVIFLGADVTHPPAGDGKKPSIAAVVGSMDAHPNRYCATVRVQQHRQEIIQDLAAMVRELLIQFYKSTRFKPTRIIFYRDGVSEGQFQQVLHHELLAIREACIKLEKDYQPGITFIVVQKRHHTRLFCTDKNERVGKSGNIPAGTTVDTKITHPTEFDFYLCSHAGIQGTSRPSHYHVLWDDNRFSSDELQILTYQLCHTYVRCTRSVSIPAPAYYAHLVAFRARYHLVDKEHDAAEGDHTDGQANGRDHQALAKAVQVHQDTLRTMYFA
Chain of AGO2 L192P (Q9UKV8 whole entry L192P/S387D/S824A/S828D/S831D/S834A): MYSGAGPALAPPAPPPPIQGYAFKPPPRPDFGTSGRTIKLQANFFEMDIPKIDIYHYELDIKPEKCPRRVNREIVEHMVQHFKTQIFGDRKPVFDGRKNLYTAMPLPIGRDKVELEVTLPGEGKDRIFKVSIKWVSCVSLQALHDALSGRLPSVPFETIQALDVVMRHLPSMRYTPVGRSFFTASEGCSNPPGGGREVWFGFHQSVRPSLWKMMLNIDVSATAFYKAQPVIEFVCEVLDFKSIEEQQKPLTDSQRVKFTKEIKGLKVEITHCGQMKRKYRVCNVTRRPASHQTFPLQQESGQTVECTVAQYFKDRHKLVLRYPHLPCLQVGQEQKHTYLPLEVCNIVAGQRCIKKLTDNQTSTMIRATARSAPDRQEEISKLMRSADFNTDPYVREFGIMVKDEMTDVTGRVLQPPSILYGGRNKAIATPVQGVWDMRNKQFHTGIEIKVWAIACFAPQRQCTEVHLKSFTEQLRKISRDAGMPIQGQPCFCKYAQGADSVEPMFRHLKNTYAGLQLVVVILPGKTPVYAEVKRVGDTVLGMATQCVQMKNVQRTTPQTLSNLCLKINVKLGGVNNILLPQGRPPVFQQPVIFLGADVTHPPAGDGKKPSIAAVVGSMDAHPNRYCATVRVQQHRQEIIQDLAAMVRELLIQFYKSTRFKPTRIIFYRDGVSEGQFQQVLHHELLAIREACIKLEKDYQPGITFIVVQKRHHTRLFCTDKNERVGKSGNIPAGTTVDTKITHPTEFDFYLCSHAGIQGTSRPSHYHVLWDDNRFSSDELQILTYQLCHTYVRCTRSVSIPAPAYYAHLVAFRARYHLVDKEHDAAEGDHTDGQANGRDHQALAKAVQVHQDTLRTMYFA

B1: GCACTCCG (ssRNA)
RNA 1: GAGUUCUACAGUCCGACGAUCCCAACGCACUCCGCACCUGGAAUUCUCGGGUGCCAA
RNA 2: UGGAGUGUGACAAUGGUGUUUG
DNA 1: GATCGTCGGACTGTAGAACTC
DNA 2: TTGGCACCCGAGAATTCCA
modifications: constant regions annealed to DNA blockers; guide miR-122 5' phosphate
On to B1, for which the binding signal in test [1] was 85.3 fold enrichment over input; in test [2] it was 60.8 fold enrichment over input; in test [3] it was 86.8 fold enrichment over input; in test [4] it was 35.6 fold enrichment over input; in test [5] it was 69.5 fold enrichment over input.

B2: GTGCTCCA (ssRNA)
RNA 1: B1 RNA 1 with C28U, A29G, G34A
RNA 2: UGGAGUGUGACAAUGGUGUUUG
DNA 1: GATCGTCGGACTGTAGAACTC
DNA 2: TTGGCACCCGAGAATTCCA
modifications: constant regions annealed to DNA blockers; guide miR-122 5' phosphate
As to B2, the binding signal is 0.17 fold enrichment over input in test [1]; 0.594 fold enrichment over input in test [2]; 0.522 fold enrichment over input in test [3]; 0.649 fold enrichment over input in test [4]; 0.604 fold enrichment over input in test [5].

B3: ATACTTTA (ssRNA)
RNA 1: B1 RNA 1 with G27A, C28U, C32U, C33U, G34A
RNA 2: UGGAGUGUGACAAUGGUGUUUG
DNA 1: GATCGTCGGACTGTAGAACTC
DNA 2: TTGGCACCCGAGAATTCCA
modifications: constant regions annealed to DNA blockers; guide miR-122 5' phosphate
As to B3, the binding signal was 0.121 fold enrichment over input in test [1], 0.536 fold enrichment over input in test [2], 0.174 fold enrichment over input in test [3] and 0.643 fold enrichment over input in test [4].

B4: GTATTCCA (ssRNA)
RNA 1: B1 RNA 1 with C28U, C30U, G34A
RNA 2: UGGAGUGUGACAAUGGUGUUUG
DNA 1: GATCGTCGGACTGTAGAACTC
DNA 2: TTGGCACCCGAGAATTCCA
modifications: constant regions annealed to DNA blockers; guide miR-122 5' phosphate
For the molecule B4, the binding signal in test [1] was 0.18 fold enrichment over input; in test [2], 0.545 fold enrichment over input; in test [3], 0.446 fold enrichment over input; in test [4] it was 0.623 fold enrichment over input; in test [5], 0.898 fold enrichment over input.

B5: ATGCTTCA (ssRNA)
RNA 1: B1 RNA 1 with G27A, C28U, A29G, C32U, G34A
RNA 2: UGGAGUGUGACAAUGGUGUUUG
DNA 1: GATCGTCGGACTGTAGAACTC
DNA 2: TTGGCACCCGAGAATTCCA
modifications: constant regions annealed to DNA blockers; guide miR-122 5' phosphate
In the case of B5, the binding signal is 0.135 fold enrichment over input in test [1]; 0.573 fold enrichment over input in test [2]; 0.309 fold enrichment over input in test [3]; 0.582 fold enrichment over input in test [4]; 0.842 fold enrichment over input in test [5].

B6: GCACTTCA (ssRNA)
RNA 1: B1 RNA 1 with C32U, G34A
RNA 2: UGGAGUGUGACAAUGGUGUUUG
DNA 1: GATCGTCGGACTGTAGAACTC
DNA 2: TTGGCACCCGAGAATTCCA
modifications: constant regions annealed to DNA blockers; guide miR-122 5' phosphate
With B6, the binding signal in test [1] is 0.149 fold enrichment over input; in test [2], 0.575 fold enrichment over input; in test [3] it was 0.348 fold enrichment over input; in test [4], 0.655 fold enrichment over input; in test [5], 0.82 fold enrichment over input.

B7: GCATTCCA (ssRNA)
RNA 1: B1 RNA 1 with C30U, G34A
RNA 2: UGGAGUGUGACAAUGGUGUUUG
DNA 1: GATCGTCGGACTGTAGAACTC
DNA 2: TTGGCACCCGAGAATTCCA
modifications: constant regions annealed to DNA blockers; guide miR-122 5' phosphate
As to B7, the binding signal was 0.182 fold enrichment over input in test [1]; 0.661 fold enrichment over input in test [2]; 0.356 fold enrichment over input in test [3]; 0.65 fold enrichment over input in test [4]; 1.01 fold enrichment over input in test [5].

B8: ATACTTCA (ssRNA)
RNA 1: B1 RNA 1 with G27A, C28U, C32U, G34A
RNA 2: UGGAGUGUGACAAUGGUGUUUG
DNA 1: GATCGTCGGACTGTAGAACTC
DNA 2: TTGGCACCCGAGAATTCCA
modifications: constant regions annealed to DNA blockers; guide miR-122 5' phosphate
As for B8, the binding signal in test [1] is 0.136 fold enrichment over input; in test [2], 0.646 fold enrichment over input; in test [3], 0.396 fold enrichment over input; in test [4] it was 0.62 fold enrichment over input; in test [5], 1.33 fold enrichment over input.

B9: ACACCCTA (ssRNA)
RNA 1: B1 RNA 1 with G27A, U31C, C33U, G34A
RNA 2: UGGAGUGUGACAAUGGUGUUUG
DNA 1: GATCGTCGGACTGTAGAACTC
DNA 2: TTGGCACCCGAGAATTCCA
modifications: constant regions annealed to DNA blockers; guide miR-122 5' phosphate
Turning to B9, the binding signal in test [1] is 0.142 fold enrichment over input; in test [2], 0.6 fold enrichment over input; in test [3], 0.25 fold enrichment over input; in test [4], 0.636 fold enrichment over input; in test [5], 0.799 fold enrichment over input.

B10: GTGCTCCG (ssRNA)
RNA 1: B1 RNA 1 with C28U, A29G
RNA 2: UGGAGUGUGACAAUGGUGUUUG
DNA 1: GATCGTCGGACTGTAGAACTC
DNA 2: TTGGCACCCGAGAATTCCA
modifications: constant regions annealed to DNA blockers; guide miR-122 5' phosphate
As for B10, the binding signal in test [1] is 0.149 fold enrichment over input; in test [2], 0.546 fold enrichment over input; in test [3], 0.535 fold enrichment over input; in test [4], 0.617 fold enrichment over input; in test [5], 0.426 fold enrichment over input.

(Values after paper PMC12529666, “Dysregulation of AGO2-miRNA dynamics underlies the AGO2-associated Lessel–Kreienkamp syndrome”.)
